# Values joined by “and” are separate entries in the source; they are usually repeats but may differ in a detail not shown here. Equal values may be shown once. Where a name gives a salt, the structure may show the parent alone.
# Columns and labels:
# Experiment in all cases: cell viability relative to vehicle control; higher = less cytotoxic
# Details in all cases: 10 µM
# K562 = tested on: K562
# Summary of the method: (§1)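 CRISPR-edited SRSF2 P95 mutant and isogenic wild-type clones of four leukaemia lines were screened against Selleck bioactive, kinase and epigenetic probe libraries, with identity-inconsistent compounds removed. Compounds were acoustically dispensed into 384-well plates at a single 10 µM dose, with 2000 cells in 50 µL medium per well. After 48 h, supernatant was removed and CellTiter-Glo luminescence was read. Viability was expressed as percent of the on-plate DMSO vehicle control, analysed in Genedata Screener.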
# MARIMO = tested on: MARIMO
# Summary of the method: as §1
# MOLM14 = tested on: MOLM14
# Summary of the method: as §1
# OCI-AML2 = tested on: OCI-AML2
# Summary of the method: as §1
Compound,cell viability (K562; SRSF2 genotype: SRSF2 P95H/wt),cell viability (K562; SRSF2 genotype: SRSF2 wt/wt),cell viability (MARIMO; SRSF2 genotype: SRSF2 P95H/wt),cell viability (MARIMO; SRSF2 genotype: SRSF2 wt/wt),cell viability (MOLM14; SRSF2 genotype: SRSF2 P95H/wt),cell viability (MOLM14; SRSF2 genotype: SRSF2 wt/wt),cell viability (OCI-AML2; SRSF2 genotype: P95H/wt),cell viability (OCI-AML2; SRSF2 genotype: wt/wt)
O=C(NC[C@H](O)CN1CCc2ccccc2C1)c1cc(NC2COC2)ncn1,95.9% and 92.8%,95.6%,87.6%,98.1%,88.8%,92.6%,76.3%,77.1%
CNCc1ccc(-c2cc(-c3nc(-c4ccc(S(=O)(=O)C(C)C)cc4)cnc3N)on2)cc1,3.16% and 2.89%,1.89%,0.36%,0.32%,0.28%,0.34%,0.39%,0.9%
CCOC(=O)/C=C/c1ccc(O)c(OC)c1 [Ethyl ferulate],98% and 104%,104%,92%,107%,98%,101%,112%,108%
COC(=O)C1=CO[C@@H](O[C@@H]2O[C@H](CO)[C@@H](O)[C@H](O)[C@H]2O)[C@H]2[C@@H]1C(=O)C[C@@H]2C [Verbenalin],104% and 98.5%,104%,99.9%,100%,110%,103%,98.4%,100%
CC(C)N(CCC(=O)c1ccc2ccccc2c1)Cc1ccccc1,12.2% and 12.8%,13.9%,0.57%,0.67%,0.58%,0.45%,0.38%,0.4%
CN1CCN(C2=Nc3cc(Cl)ccc3Nc3ccccc32)CC1 [Clozapine (Clozaril)],85.7% and 106%,98.8%,104%,94.4%,101%,106%,100%,98.1%
CC(N)C12CC3CC(CC(C3)C1)C2 (stereo not drawn) [Rimantadine (Flumadine)],101% and 98.2%,108%,98.9%,104%,99.8%,102%,89.8%,96.6%
COc1c(C)c(C(=O)c2ccc(N)c(C(=O)O)c2)n2ccccc12,106% and 97.6%,101%,102%,110%,105%,108%,97.6%,106%
C[C@@H]1CCO[C@H]2Cn3cc(C(=O)NCc4ccc(F)cc4F)c(=O)c(O)c3C(=O)N12,84.5% and 87%,77.5%,84.3%,98.4%,94.1%,94%,92%,98.5%
O=c1c(O)c(-c2ccc(O)c(O)c2)oc2cc(O)cc(O)c12 [Quercetin (Sophoretin)],97.3% and 89.3%,91.5%,93.9%,93.6%,98.3%,97.5%,93.8%,81.5%
CC(C)c1noc(N2CCC(COc3ccc(-c4ccc(S(C)(=O)=O)cc4)nc3)CC2)n1,59.8% and 77.2%,70.5%,70%,34.1%,90.4%,95.7%,28.4%,36.8%
Cc1nnsc1C(=O)Nc1ccc(-n2nc(C(F)(F)F)cc2C(F)(F)F)cc1,78.2% and 82%,76.3%,86.6%,98.2%,107%,99.1%,76.6%,89.2%
CC(C)C(=O)Oc1ccc(CO)cc1[C@H](CCN(C(C)C)C(C)C)c1ccccc1 [Fesoterodine Fumarate],97.2% and 107%,102%,91.7%,98.4%,102%,104%,113%,98%
COc1cc2nccc(Oc3ccc(NC(=O)NC4CC4)c(Cl)c3)c2cc1C(N)=O [E7080 (Lenvatinib)],63.7% and 82.7%,67.5%,83.9%,89.3%,34.6%,28.1%,50.9%,56.1%
N[C@@H](CSCCB(O)O)C(=O)O [BEC Hydrochloride],105% and 101%,96.8%,99.4%,114%,101%,104%,109%,111%
CNC(=O)c1cc(Oc2ccc(NC(=O)Nc3ccc(Cl)c(C(F)(F)F)c3)c(F)c2)ccn1 [Regorafenib (BAY 73-4506)],17.6% and 21.9%,14.9%,29.2%,28%,16.6%,13.1%,23.1%,22.8%
CCN(CC)CCNC(=O)c1c(C)[nH]c(/C=C2\C(=O)Nc3ccc(F)cc32)c1C [Sunitinib Malate],17.8% and 22.7%,12.7%,18.5%,19.4%,0.31%,0.38%,0.42%,1.47%
CCN1CCC[C@H]1CNC(=O)c1cc(S(N)(=O)=O)ccc1OC [Levosulpiride (Levogastrol)],101% and 103%,108%,111%,104%,109%,107%,104%,93.6%
CC(C)(C)n1nc(-c2ccc(Cl)cc2)c2c(N)ncnc21,56.2% and 78.5%,63.3%,84.6%,104%,66%,67.3%,80%,78.3%
Nc1nc2[nH]cnc2c(=S)[nH]1 [Thioguanine],25.9% and 28.5%,26.8%,46.3%,37.5%,35.2%,23%,13.5%,20.5%
O=C(O)c1ccc(O)cc1 [4-Hydroxybenzoic acid],93.3% and 100%,98.8%,93.4%,97.5%,98.4%,99.5%,87%,102%

Compound,cell viability (K562; SRSF2 genotype: SRSF2 P95H/wt),cell viability (K562; SRSF2 genotype: SRSF2 wt/wt),cell viability (MARIMO; SRSF2 genotype: SRSF2 P95H/wt),cell viability (MARIMO; SRSF2 genotype: SRSF2 wt/wt),cell viability (MOLM14; SRSF2 genotype: SRSF2 P95H/wt),cell viability (MOLM14; SRSF2 genotype: SRSF2 wt/wt),cell viability (OCI-AML2; SRSF2 genotype: P95H/wt),cell viability (OCI-AML2; SRSF2 genotype: wt/wt)
C=CS(=O)(=O)NC1CCN(C(=O)CNc2cc(I)c(Cl)cc2OC)CC1 [K-Ras(G12C) inhibitor 9],22.4% and 31%,82.8%,36.4%,81.1%,60.6%,84.1%,22.1%,30%
CC(C)NCC(O)COc1ccc(COCCOC(C)C)cc1 (stereo not drawn) [Bisoprolol fumarate],94.1% and 90.5%,89.9%,93.2%,94.5%,83.8%,91.5%,93.6%,99.8%
CC(=O)c1ccccc1 [Acetophenone],98.7% and 89.7%,91.4%,84.5%,91.5%,90.6%,91.1%,85.3%,83.6%
N#CC1(c2ccc(NC(=O)c3cccnc3NCc3ccncc3)cc2)CCCC1 [Apatinib mesylate],79.4% and 87.5%,81.8%,77.7%,86.2%,45.8%,42.6%,68.4%,62.5%
CO[C@H]1C[C@H](O[C@H]2[C@H](C)O[C@@H](O[C@@H]3/C(C)=C/C[C@@H]4C[C@@H](C[C@]5(C=C[C@H](C)[C@@H](C6CCCCC6)O5)O4)OC(=O)[C@@H]4C=C(C)[C@@H](O)[C@H]5OC/C(=C\C=C\[C@@H]3C)[C@]54O)C[C@@H]2OC)O[C@@H](C)[C@@H]1O [Doramectin],33% and 39.8%,37.1%,36.8%,29.4%,24.6%,29.9%,15.3%,17.3%
Cc1ccc([C@@H]2O[C@H](CO)[C@@H](O)[C@H](O)[C@H]2O)cc1Cc1ccc(-c2ccc(F)cc2)s1 [Canagliflozin],93.4% and 99.1%,99.7%,99%,90.3%,102%,102%,102%,97.1%
CCOC(=O)c1c(C)n(C)c2ccc(O)cc12 [Mecarbinate],108% and 99.1%,99.8%,97.3%,104%,116%,112%,92.2%,98.1%
O=c1cc(N2CCOCC2)oc2c(-c3ccc4c(c3)OCCO4)csc12,39.4% and 50.7%,46.9%,36.4%,30.9%,15.7%,18.2%,3.38%,11.7%
CN(C)CC(c1ccc(O)cc1)C1(O)CCCCC1 (stereo not drawn) [Desvenlafaxine],96.7% and 97.5%,101%,102%,102%,98.1%,100%,100%,99.3%
"Cc1c(CN2CCN(C(=O)[C@H](C)O)CC2)sc2c(N3CCOCC3)nc(-c3cnc(N)nc3)nc12 [Apitolisib (GDC-0980, RG7422)]",43.1% and 43.8%,38.9%,39.7%,33.8%,21.7%,21.6%,5.46%,14.5%
CC/C(=C(\c1ccccc1)c1ccc(OCCN(C)C)cc1)c1ccccc1 [Tamoxifen Citrate (Nolvadex)],82.2% and 76.4%,93%,80%,74.3%,74.5%,81.8%,69.7%,74.5%
CC1(C)S[C@@H]2[C@H](NC(=O)Cc3ccccc3)C(=O)N2[C@H]1C(=O)O [Penicillin G Sodium],100% and 92%,99.5%,98.5%,107%,96.9%,103%,91.9%,109%
CC[C@@H](C)Nc1cc(C(=O)N[C@H]2C[C@H]3CC[C@@H](C2)N3c2ccc(C(=O)C3CC3)cn2)c(C)cc1C(N)=O,19.1% and 26.9%,23%,32.8%,28.5%,2%,2.43%,14.2%,21%
O=C1NC(=O)/C(=C/c2ccc3nccc(-c4ccncc4)c3c2)S1,62.8% and 84%,69.7%,54.6%,50.5%,40.1%,42%,25.4%,28.8%
Cc1cc(Nc2ncnc3ccc(-c4ccc(CNCCS(C)(=O)=O)o4)cc23)ccc1Oc1ccn2ncnc2c1 [HER2 Inhibitor 1],96.3% and 102%,105%,107%,108%,93%,101%,95.7%,89.6%
OC[C@@H](O)[C@@H](O)[C@H](O)[C@@H](O)CO [Sorbitol (Glucitol)],101% and 105%,102%,103%,102%,97.3%,104%,101%,100%
CC12CCC(CC1=O)C2(C)C (stereo not drawn) [Camphor],102%,103%,104%,108%,105%,104%,102%,99.1%
CCCCCCCCC/C(=C\C1=C(C)C(=O)C(OC)=C(OC)C1=O)C(=O)O,106% and 100%,99.4%,112%,105%,94.2%,102%,108%,107%
Cc1cncc(CN2CCC(=C3c4ccc(Cl)cc4CCc4cccnc43)CC2)c1 [Rupatadine Fumarate],77% and 89.3%,76.5%,62.6%,54.1%,61.4%,64.4%,38.6%,46%
CN1CCN(c2ccc(C(=O)Nc3n[nH]c4ccc(Cc5cc(F)cc(F)c5)cc34)c(NC3CCOCC3)c2)CC1 [Entrectinib (RXDX-101)],0.53% and 0.51%,0.41%,0.56%,2.11%,0.29%,0.28%,0.22%,0.35%
